From PubChem BioAssay (NCI)
About 79,000 compounds went through this panel and 15% of them were active in at least one assay; those are over-represented in the sample as a whole. Active and inactive are the calls of the source. Rule as the data show it: active = growth inhibition above about 70%; inactive = the rest.

Test: NCI Yeast Anticancer Drug Screen. Data for the wt2 strain (AID 169);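 also: 0% = growth of vehicle-treated yeast cultures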
Details: S. cerevisiae wt2 strain growth inhibition, active compounds read high
Protocol: Growth inhibition of yeast strains with defined genetic alterations is measured as a screen for potential anti-cancer activity. Selected strains with alterations in DNA damage repair or cell cycle control were exposed to compounds and growth inhibition was measured relative to vehicle treated controls. The strain used in this assay is wt2

## Oc1c(Br)cc(Br)cc1Br
At 1.2 µM
  growth inhibition: -8% (inactive)
At 3.7 µM
  growth inhibition: -9% (inactive)
At 11.0 µM
  growth inhibition: -8% (inactive)
At 33.0 µM
  growth inhibition: 26% (inactive)
At 100.0 µM
  growth inhibition: 84% (active)

## Nc1nnc(N)n1-n1c(N)nnc1N
At 1.2 µM
  growth inhibition: -1% (inactive)
At 3.7 µM
  growth inhibition: -1% (inactive)
At 11.0 µM
  growth inhibition: -5% (inactive)
At 33.0 µM
  growth inhibition: -2% (inactive)
At 100.0 µM
  growth inhibition: 1% (inactive)

## NC1=NCC(c2ccc(Cl)cc2)O1 (stereo not given)
At 1.2 µM
  growth inhibition: -1% (inactive)
At 3.7 µM
  growth inhibition: 0% (inactive)
At 11.0 µM
  growth inhibition: 0% (inactive)
At 33.0 µM
  growth inhibition: -1% (inactive)
At 100.0 µM
  growth inhibition: 47% (inactive)

## COC(COC(=O)N1CCN(C=O)CC1)C1=C(N2CC2)C(=O)C(C)=C(N2CC2)C1=O (stereo not given)
At 1.2 µM
  growth inhibition: -27% (inactive)
At 3.7 µM
  growth inhibition: -33% (inactive)
At 11.0 µM
  growth inhibition: -25% (inactive)
At 33.0 µM
  growth inhibition: -17% (inactive)
At 100.0 µM
  growth inhibition: -2% (inactive)

## COC1C(O)C(C)OC(OC2C(Oc3cccc4c(O)c5c(=O)oc6ccc(C)c7c(=O)oc(c34)c5c67)OC(C)C(O)C2O)C1O (stereo not given)
At 1.2 µM
  growth inhibition: 0% (inactive)
At 3.7 µM
  growth inhibition: 3% (inactive)
At 11.0 µM
  growth inhibition: 12% (inactive)
At 33.0 µM
  growth inhibition: 22% (inactive)
At 100.0 µM
  growth inhibition: 20% (inactive)

## CCCCCCCCCCCCCCCCP(=O)(O)OCC(N)C(=O)O (stereo not given)
At 1.2 µM
  growth inhibition: -1% (inactive)
At 3.7 µM
  growth inhibition: -2% (inactive)
At 11.0 µM
  growth inhibition: -4% (inactive)
At 33.0 µM
  growth inhibition: -2% (inactive)
At 100.0 µM
  growth inhibition: -3% (inactive)

## C[C@@]12CCC(=O)C=C1CC[C@H]1C2=CC[C@]2(C)C1CC[C@@]2(C)O (stereo not given in full)
At 1.2 µM
  growth inhibition: -26% (inactive)
At 3.7 µM
  growth inhibition: -19% (inactive)
At 11.0 µM
  growth inhibition: -18% (inactive)
At 33.0 µM
  growth inhibition: 64% (inactive)
At 100.0 µM
  growth inhibition: 92% (active)

## CCN(CC)CCBr
At 1.2 µM
  growth inhibition: -1% (inactive)
At 3.7 µM
  growth inhibition: 6% (inactive)
At 11.0 µM
  growth inhibition: 0% (inactive)
At 33.0 µM
  growth inhibition: -3% (inactive)
At 100.0 µM
  growth inhibition: -3% (inactive)
